Test results published in PubChem BioAssay (EPA / NIEHS).
Inconclusive results are not listed. The source made the active and inactive calls. Rule for the calls, unless noted: active = hit-call score of the fitted dose curve at least 0.9, where 1 is the maximum; inactive = score below 0.9.

Experiments:
[1] = ATG_TAL_CIS: Attagene CIS-FACTORIAL HepG2 Assay for human TAL Basal Promoter (AID 2282966); conditions: HepG2 Attagene cis-factorial TAL promoter reporter; actives raise or lower the signal;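 note: background control endpoint measuring basal TAL promoter reporter mRNA not a specific factor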
How it was run: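 Fluorescence of labelled reporter cDNA fragments, resolved by capillary electrophoresis, gave the readout. Human HepG2 liver cells carried transiently transfected cis-element reporter units and were treated for 24 hours; activity was fitted bidirectionally against DMSO.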

[2] = ATG_TGFb_CIS: Attagene CIS-FACTORIAL HepG2 Assay for human Transforming Growth Factor (TGF) (AID 2282967); conditions: HepG2 Attagene CIS TGFb reporter, mRNA transcription; actives raise or lower the signal
How it was run: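 Multiplexed cis-reporter HepG2 system, 24 h treatment; mRNA induction read by fluorescence after RT-PCR and CE; DMSO negative control, bidirectional curve fitting.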

[3] = ATG_VDRE_CIS: Attagene CIS-FACTORIAL HepG2 Assay for human Vitamin D Receptor Element (VDRE) (AID 2282968); conditions: HepG2 VDRE cis-reporter transcription, actives raise or lower the signal
How it was run: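 RT-PCR/CE readout of reporter mRNA; HepG2, transient transfection, 24 h dosing; DMSO baseline; bidirectional analysis.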

[4] = molecular target: Estrogen receptor (Homo sapiens) (UniProt P03372); assay: ATG_ERa_TRANS: Attagene TRANS-FACTORIAL HepG2 Assay for human Estrogen Receptor alpha (ERa) (AID 2282970; active = hit-call score of the fitted dose curve at least 0.9, where 1 is the maximum); conditions: HepG2 Attagene TRANS ERa GAL4 reporter, mRNA
Sequence of Estrogen receptor (Homo sapiens) (P03372 whole entry, looked up, the tested form may be a part): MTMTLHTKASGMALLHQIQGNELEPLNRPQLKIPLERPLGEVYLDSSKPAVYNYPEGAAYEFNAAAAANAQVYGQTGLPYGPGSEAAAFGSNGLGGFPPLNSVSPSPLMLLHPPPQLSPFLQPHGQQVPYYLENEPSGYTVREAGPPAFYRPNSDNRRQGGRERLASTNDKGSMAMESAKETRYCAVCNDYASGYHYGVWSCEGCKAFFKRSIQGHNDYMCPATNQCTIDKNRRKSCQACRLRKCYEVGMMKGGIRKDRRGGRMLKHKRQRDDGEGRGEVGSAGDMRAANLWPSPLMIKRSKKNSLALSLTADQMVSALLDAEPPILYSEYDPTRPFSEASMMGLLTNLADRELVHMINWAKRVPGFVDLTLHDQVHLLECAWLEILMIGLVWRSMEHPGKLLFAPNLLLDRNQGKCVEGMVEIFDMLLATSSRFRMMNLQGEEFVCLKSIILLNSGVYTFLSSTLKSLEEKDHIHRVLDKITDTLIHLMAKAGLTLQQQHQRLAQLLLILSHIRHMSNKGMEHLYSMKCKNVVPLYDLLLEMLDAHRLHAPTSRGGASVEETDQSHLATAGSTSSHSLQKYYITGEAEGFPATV
How it was run: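 Human liver HepG2, transient transfection of multiple GAL4-UAS reporter units; TRANS format (exogenous NR-Gal4 chimera). 24 h dosing. Readout: reporter mRNA, RT-PCR, 6-FAM primer extension, HpaI digest, capillary electrophoresis. Positive direction vs DMSO.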

[5] = molecular target: X-box-binding protein 1 (Homo sapiens) (UniProt P17861); assay: ATG_Xbp1_CIS: Attagene CIS-FACTORIAL HepG2 Assay for human X-box Binding Protein 1 (XBP1) (AID 2282972); conditions: HepG2 XBP1 cis-element reporter, Attagene multiplex; actives raise or lower the signal
Sequence of X-box-binding protein 1 (Homo sapiens) (P17861 whole entry, looked up, the tested form may be a part): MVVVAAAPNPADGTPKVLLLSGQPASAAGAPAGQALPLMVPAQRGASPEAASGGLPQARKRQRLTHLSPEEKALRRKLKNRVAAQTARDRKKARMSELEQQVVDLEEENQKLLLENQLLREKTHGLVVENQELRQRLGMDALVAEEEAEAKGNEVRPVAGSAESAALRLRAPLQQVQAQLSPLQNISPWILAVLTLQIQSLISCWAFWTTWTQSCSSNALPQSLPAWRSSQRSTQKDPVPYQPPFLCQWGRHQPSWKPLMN
How it was run: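 Fluorescence-labelled cDNA fragments from reporter transcripts, separated by capillary electrophoresis, give the signal. Source: HepG2 cells transfected with promoter-driven reporter units, harvested 24 h post-dose. DMSO served as reference for bidirectional curve fitting.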

[6] = ATG_M_19_TRANS: Attagene TRANS-FACTORIAL HepG2 Assay for M19 Transcription Factor (Internal Marker) (AID 2282974; active = hit-call score of the fitted dose curve at least 0.9, where 1 is the maximum); conditions: HepG2 Attagene TRANS-FACTORIAL M19 internal marker reporter
How it was run: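 Transfected HepG2 (GAL4-UAS MRTUs), 24 h compound, TriZol RNA, DNase-treated RT, reporter PCR, FAM label, HpaI digest, CE fluorescence; gain vs DMSO.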

[7] = ATG_GAL4_TRANS: Attagene TRANS-FACTORIAL HepG2 Assay for GAL4 (Internal Marker) (AID 2282976; active = hit-call score of the fitted dose curve at least 0.9, where 1 is the maximum); conditions: HepG2 Attagene TRANS GAL4 internal marker reporter
How it was run: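 First, HepG2 cells were transfected with reporter units under GAL4-UAS control. Next, they were treated with chemical for 24 h. Finally, RNA was reverse-transcribed, PCR-amplified, FAM-labelled and resolved by capillary electrophoresis, with induction scored against DMSO.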

[8] = molecular target: Estrogen-related receptor gamma (Homo sapiens) (UniProt P62508); assay: ATG_ERRg_TRANS: Attagene TRANS-FACTORIAL HepG2 Assay for human Estrogen-Related Receptor gamma (ERRg) (AID 2282977; active = hit-call score of the fitted dose curve at least 0.9, where 1 is the maximum;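 note: hits increase reporter signal over DMSO so potencies reflect activators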); conditions: HepG2 Attagene TRANS reporter, ERRg transactivation
Sequence of Estrogen-related receptor gamma (Homo sapiens) (P62508 whole entry, looked up, the tested form may be a part): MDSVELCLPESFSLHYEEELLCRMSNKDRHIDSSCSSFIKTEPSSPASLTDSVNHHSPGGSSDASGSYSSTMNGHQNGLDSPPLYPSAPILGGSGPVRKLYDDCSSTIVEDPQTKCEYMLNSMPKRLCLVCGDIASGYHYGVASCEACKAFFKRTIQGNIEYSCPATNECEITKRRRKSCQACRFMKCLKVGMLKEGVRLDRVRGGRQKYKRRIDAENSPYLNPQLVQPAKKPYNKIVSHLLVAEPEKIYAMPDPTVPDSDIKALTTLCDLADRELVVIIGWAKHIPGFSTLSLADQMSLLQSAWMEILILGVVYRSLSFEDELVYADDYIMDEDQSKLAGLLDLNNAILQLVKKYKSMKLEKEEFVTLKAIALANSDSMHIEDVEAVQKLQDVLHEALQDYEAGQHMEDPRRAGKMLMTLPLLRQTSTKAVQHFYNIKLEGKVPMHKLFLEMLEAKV
How it was run: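 Transfect HepG2 with multiple GAL4-UAS reporter transcription units; dose chemicals 24 h; isolate RNA, reverse-transcribe with oligo(dT), PCR-amplify, label with 6-FAM, digest with HpaI; size fragments by capillary electrophoresis. DMSO serves as negative control.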

[9] = molecular target: Steroid hormone receptor ERR1 (Homo sapiens) (UniProt P11474); assay: ATG_ERRa_TRANS: Attagene TRANS-FACTORIAL HepG2 Assay for human Estrogen-Related Receptor alpha (ERRa) (AID 2282971; active = hit-call score of the fitted dose curve at least 0.9, where 1 is the maximum); conditions: HepG2 Attagene TRANS reporter, ERRa transactivation
Sequence of Steroid hormone receptor ERR1 (Homo sapiens) (P11474 whole entry, looked up, the tested form may be a part): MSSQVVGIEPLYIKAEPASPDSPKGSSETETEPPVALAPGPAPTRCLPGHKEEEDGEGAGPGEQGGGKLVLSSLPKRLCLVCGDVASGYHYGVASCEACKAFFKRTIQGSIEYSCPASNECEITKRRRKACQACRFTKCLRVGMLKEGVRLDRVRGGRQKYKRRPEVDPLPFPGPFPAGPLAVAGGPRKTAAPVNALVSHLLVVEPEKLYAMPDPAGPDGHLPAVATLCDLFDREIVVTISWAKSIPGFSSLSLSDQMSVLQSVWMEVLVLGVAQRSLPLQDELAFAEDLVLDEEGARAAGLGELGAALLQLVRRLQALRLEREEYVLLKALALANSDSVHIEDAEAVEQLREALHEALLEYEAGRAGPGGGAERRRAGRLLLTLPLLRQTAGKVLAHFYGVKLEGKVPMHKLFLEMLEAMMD
How it was run: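 Reporter transcript induction was quantified by RT-PCR and capillary electrophoresis of FAM-labelled, HpaI-cut products after 24 h treatment of HepG2 cells carrying transiently transfected GAL4-UAS reporter units and an exogenous ERRa-Gal4 fusion; activity scored as increase over DMSO.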

| Compound | outcome [1] | outcome [2] | outcome [3] | AC50 [4] | outcome [5] | outcome [6] | outcome [7] | outcome [4] | outcome [8] | outcome [9] | AC50 [2] | AC50 [3] |
| --- | --- | --- | --- | --- | --- | --- | --- | --- | --- | --- | --- | --- |
| CCCCCCCCCCOC(C)=O | inactive | inactive | inactive | 47.2 µM (active) | inactive | inactive | inactive |  |  |  |  |  |
| C1=CCCC1 | inactive | inactive | inactive |  |  | inactive | inactive | inactive |  |  |  |  |
| COc1cc(C)ccc1C(C)C | inactive | inactive | inactive |  | inactive |  | inactive | inactive | inactive |  |  |  |
| CCCCCCCCC(=O)OCC | inactive | inactive | inactive |  | inactive | inactive | inactive | inactive | inactive |  |  |  |
| OCCN(CCO)c1ccccc1 | inactive | inactive | inactive |  | inactive |  | inactive | inactive |  |  |  |  |
| Nc1ccc(Oc2ccc(N)c(N)c2)cc1 | inactive | inactive | inactive |  |  |  | inactive | inactive | inactive |  |  |  |
| CCOCC(=O)O | inactive | inactive | inactive |  | inactive | inactive |  |  |  | inactive |  |  |
| [Cl][Nd]([Cl])[Cl] | inactive | inactive | inactive |  | inactive |  |  |  |  | inactive |  |  |
| CC(=O)c1ccc2c(c1)CCCC2 | inactive | inactive | inactive |  |  | inactive |  | inactive |  |  |  |  |
| CCC(CO)CO | inactive | inactive | inactive |  | inactive |  | inactive | inactive |  |  |  |  |
| CCCC(=O)OCc1ccccc1 | inactive | inactive | inactive |  | inactive | inactive | inactive |  |  | inactive |  |  |
| CCOC(=O)Cc1cccc2ccccc12 | inactive | inactive | inactive |  | inactive | inactive |  | inactive | inactive |  |  |  |
| Cc1cc(C)c(C(=O)O)c(C)c1 | inactive | inactive | inactive |  |  |  | inactive | inactive |  |  |  |  |
| CCCCCCCCCCCCCCCC[n+]1ccccc1 | inactive |  |  |  | inactive |  |  |  |  |  | 45.8 µM (active) | 3.87 µM (active) |
